Experimental data: PubChem BioAssay (EPA / NIEHS)
Active and inactive are the calls of the source. How the source made its calls: active means hit-call score of the fitted dose curve at least 0.9, where 1 is the maximum; inactive means score below 0.9.

Tests used:
[1] = BSK_3C_Vis: BioMAP Diversity Plus: 3C Assay for Morphology Visualization (AID 2283025); details: primary human endothelial cells (HUVEC);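 further: fitted both ways so gain or loss versus DMSO counts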;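 on AC50: light microscopy image of cell morphology used as background control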
Outline: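 Light-microscopy visualization of HUVEC cultures at 24 h post-treatment, with DMSO as baseline for bidirectional fitting.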

[2] = read-out: Pselectin, SELP (gene 6403); test: BSK_4H_Pselectin: BioMAP Diversity Plus: 4H Assay for Pselectin Biomarker Activity (AID 2283026); details: primary human endothelial cells (HUVEC); actives raise or lower the signal
Outline: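 ELISA of surface P-selectin on HUVEC, 24 h after dosing, with parallel SRB staining (0.1% after 10% TCA fixation, 560 nm) for overt cytotoxicity. Activity fitted in both directions relative to DMSO.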

[3] = BSK_4H_SRB: Viability Assessment in the BioMAP Diversity Plus: 4H Assay (AID 2283027); details: primary human endothelial cells (HUVEC);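 further: cells exposed to compound for 24 h before staining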;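 on AC50: curves fitted both ways versus DMSO so AC50 may be loss or gain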
Outline: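 HUVEC, 24 h post-dose; 10% TCA fix, 0.1% SRB stain, A560 nm. Total protein = overt cytotoxicity, parallel to biomarker read. Bidirectional fit vs DMSO baseline.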

[4] = BSK_BE3C_SRB: Viability Assessment in the BioMAP Diversity Plus: BE3C Assay (AID 2283028); details: primary human bronchial epithelial cells;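 on AC50: fitted both ways so AC50 may mark signal gain or loss versus DMSO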
Outline: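 Primary human bronchial epithelium; chemical dosing, 24 h; 10% TCA fix, 0.1% SRB stain, A560; bidirectional fit vs DMSO baseline.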

[5] = read-out: Thrombomodulin, THBD (gene 7056); test: BSK_3C_Thrombomodulin: BioMAP Diversity Plus: 3C Assay for Thrombomodulin Biomarker Activity (AID 2283029); details: primary human endothelial cells (HUVEC); actives raise or lower the signal
Outline: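 ELISA measurement of thrombomodulin on HUVEC surface 24 h after chemical dosing; activity fitted in both directions relative to DMSO vehicle.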

[6] = read-out: Urokinase-type plasminogen activator receptor (uPAR), PLAUR (gene 5329); test: BSK_4H_uPAR: BioMAP Diversity Plus: 4H Assay for Urokinase-type plasminogen activator receptor (uPAR) Biomarker Activity (AID 2283030); details: primary human endothelial cells (HUVEC); actives raise or lower the signal
Outline: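 HUVEC, 24 h post-dose; uPAR by ELISA; bidirectional fit vs DMSO baseline.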

[7] = read-out: Vascular endothelial growth factor receptor 2 (Homo sapiens) (UniProt P35968); test: BSK_4H_VEGFRII: BioMAP Diversity Plus: 4H Assay for Vascular endothelial growth factor receptor 2 (VEGFR2) Biomarker Activity (AID 2283031); details: primary human endothelial cells (HUVEC); actives raise or lower the signal;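 on AC50: cell-surface VEGFR2 protein level quantified by ELISA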
Outline: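 HUVEC (human primary), 4H system; 24 h post-dose; VEGFRII by ELISA; bidirectional curve fit vs DMSO baseline; gain or loss of signal scored.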

[8] = read-out: Human Leukocyte Antigen - DR isotype (HLADR), HLA-DRA (gene 3122); test: BSK_BE3C_HLADR: BioMAP Diversity Plus: BE3C Assay for Human Leukocyte Antigen - DR isotype (HLADR) Biomarker Activity (AID 2283032); details: primary human bronchial epithelial cells; actives raise or lower the signal
Outline: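 Cell-surface HLA-DR ELISA readout at 24 h after dosing in the BE3C primary human lung bronchial epithelial system; gain or loss of signal against DMSO, with parallel sulforhodamine B staining of total protein for overt cytotoxicity.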

[9] = read-out: Vascular cell adhesion molecule 1 (VCAM1), VCAM1 (gene 7412); test: BSK_4H_VCAM1: BioMAP Diversity Plus: 4H Assay for Vascular cell adhesion molecule 1 (VCAM1) Biomarker Activity (AID 2283033); details: primary human endothelial cells (HUVEC); actives raise or lower the signal
Outline: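 VCAM-1 ELISA read 24 h after chemical dosing of HUVEC in the BioMAP 4H system, with gain or loss of signal fitted relative to DMSO. Parallel SRB staining (560 nm) checked overt cytotoxicity.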

[10] = read-out: Monokine induced gamma interferon (MIG), CXCL9 (gene 4283); test: BSK_BE3C_MIG: BioMAP Diversity Plus: BE3C Assay for Monokine induced gamma interferon (MIG) Biomarker Activity (AID 2283035); details: primary human bronchial epithelial cells; actives raise or lower the signal
Outline: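 Dose cells (human primary bronchial epithelial), incubate 24 h, quantify MIG by ELISA, then fit concentration–response in both directions relative to DMSO control.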

[11] = read-out: Transforming growth factor beta 1 (TGFb1), TGFB1 (gene 7040); test: BSK_BE3C_TGFb1: BioMAP Diversity Plus: BE3C Assay for Transforming growth factor beta 1 (TGFb1) Biomarker Activity (AID 2283036); details: primary human bronchial epithelial cells; actives raise or lower the signal
Outline: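 ELISA readout of TGF-b1 from human lung bronchial epithelial primary cells, taken 24 h post-treatment. Gain or loss of signal fitted relative to DMSO baseline, with parallel SRB staining for overt cytotoxicity.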

[12] = read-out: Interleukin-6 (IL6), IL6 (gene 3569); test: BSK_CASM3C_IL6: BioMAP Diversity Plus: CASM3C Assay for Interleukin-6 (IL6) Biomarker Activity for (AID 2283040); details: primary human coronary artery smooth muscle cells; actives raise or lower the signal
[13] = read-out: Interleukin-8 (IL8), CXCL8 (gene 3576); test: BSK_CASM3C_IL8: BioMAP Diversity Plus: CASM3C Assay for Interleukin-8 (IL8) Biomarker Activity (AID 2283042); details: primary human coronary artery smooth muscle cells; actives raise or lower the signal;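 further: IL-8 protein level quantified by ELISA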
[14] = read-out: Human Leukocyte Antigen - DR isotype (HLADR), HLA-DRA (gene 3122); test: BSK_CASM3C_HLADR: BioMAP Diversity Plus: CASM3C Assay for Human Leukocyte Antigen - DR isotype (HLADR) Biomarker Activity (AID 2283043); details: primary human coronary artery smooth muscle cells; actives raise or lower the signal;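 further: cell-surface HLA-DR protein level quantified by ELISA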
[15] = read-out: Interferon-gamma inducible Protein 10 (IP10), CXCL10 (gene 3627); test: BSK_BE3C_IP10: BioMAP Diversity Plus: BE3C Assay for Interferon-gamma inducible Protein 10 (IP10) Biomarker Activity (AID 2283034); details: primary human bronchial epithelial cells; actives raise or lower the signal
Outline: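 IP-10 quantified by ELISA in human primary bronchial epithelial cell cultures at 24 hours post-dosing. Gain or loss of signal fitted relative to DMSO; parallel SRB staining assessed overt cytotoxicity.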

[16] = read-out: urokinase plasminogen activator (uPA), PLAU (gene 5328); test: BSK_BE3C_uPA: BioMAP Diversity Plus: BE3C Assay for urokinase plasminogen activator (uPA) Biomarker Activity (AID 2283038); details: primary human bronchial epithelial cells; actives raise or lower the signal;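 further: uPA protein level quantified by ELISA in cell cultures; uPA read one day after compound addition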
Outline: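 ELISA read-out of uPA in human lung primary bronchial epithelial cultures, 24 h post-dosing. Gain or loss of signal fitted bidirectionally relative to DMSO baseline; cytotoxicity checked in parallel cultures via SRB total protein stain.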

[17] = read-out: Tissue plasminogen activator (tPA), PLAT (gene 5327); test: BSK_BE3C_tPA: BioMAP Diversity Plus: BE3C Assay for Tissue plasminogen activator (tPA) Biomarker Activity (AID 2283041); details: primary human bronchial epithelial cells; actives raise or lower the signal
Outline: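 tPA measured by ELISA 24 h after dosing human primary bronchial epithelial cells (BE3C system). Changes in either direction were fitted against DMSO. Parallel cultures were stained with SRB to flag overt cytotoxicity.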

[18] = read-out: Plasminogen activator inhibitor-1 (PAI1), SERPINE1 (gene 5054); test: BSK_BE3C_PAI1: BioMAP Diversity Plus: BE3C Assay for Plasminogen activator inhibitor-1 (PAI1) Biomarker Activity (AID 2283037); details: primary human bronchial epithelial cells; actives raise or lower the signal
Outline: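 PAI-1 was measured by ELISA in human primary bronchial epithelial cultures 24 h after chemical dosing, with cytotoxicity checked by SRB total-protein staining in parallel cultures. Activity was fitted in both directions relative to DMSO.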

[19] = read-out: Urokinase-type plasminogen activator receptor (uPAR), PLAUR (gene 5329); test: BSK_BE3C_uPAR: BioMAP Diversity Plus: BE3C Assay for Urokinase-type plasminogen activator receptor (uPAR) Biomarker Activity (AID 2283039); details: primary human bronchial epithelial cells; actives raise or lower the signal;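 further: cells exposed to compound for one day before measurement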
Outline: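 uPAR levels were measured by ELISA after 24 h compound treatment of primary human bronchial epithelial cells, fitted in both directions relative to DMSO. Parallel SRB staining served as the cytotoxicity read-out.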

Measured: AC50

CCN(CC)C(=O)c1cc(S(=O)(=O)Cc2ccccc2)c(N2CCC(c3ccccc3)CC2)cc1N(CC)CCN(C)C
active: [1] 6.48 µM | [2] 7.87 µM | [3] 19.2 µM | [4] 11 µM | [5] 4.43 µM | [6] 19.8 µM | [8] 8.48 µM | [9] 18.3 µM | [10] 12.6 µM | [11] 9.99 µM | [12] 0.7 µM | [13] 24.8 µM | [14] 5.38 µM
inactive: [7]

Cc1ccc(C(C)C)cc1
not listed: [5] | [17] | [18] | [19]
inactive: all other assays above

Oc1ccc2ccccc2c1
active: [12] 20 µM
not listed: [15] | [18] | [19]
inactive: all other assays above

CCN(Cc1cccc(S(=O)(=O)O)c1)c1ccc(C(=C2C=CC(=[N+](CC)Cc3cccc(S(=O)(=O)O)c3)C=C2)c2ccccc2S(=O)(=O)[O-])cc1
not listed: [1] | [5] | [18] | [19]
inactive: all other assays above

CCCCCCCCCC(=O)O
not listed: [5] | [15] | [17] | [19]
inactive: all other assays above

Cc1oc2c(NC(=O)c3c(Cl)cccc3Cl)cccc2c1C(C)(C)O
active: [1] 20.7 µM | [2] 13.2 µM | [3] 15 µM | [8] 18.1 µM | [12] 33.2 µM
not listed: [5] | [17] | [19]
inactive: all other assays above

COc1ccc2cc(S(=O)(=O)N[C@H](CC(=O)N[C@H](Cc3ccc(CN4[C@H](C)CCC[C@@H]4C)cc3)C(=O)N(C)C(C)C)c3ccc4c(c3)OCO4)ccc2c1
active: [1] 5.55 µM | [2] 10.8 µM | [3] 19.1 µM | [6] 19.1 µM | [8] 32.8 µM | [10] 33.5 µM | [18] 19.1 µM | [14] 27.8 µM
inactive: [4] | [7] | [9] | [11] | [12] | [13]

O=C(O)Cc1cc(I)c(Oc2ccc(O)c(I)c2)c(I)c1
active: [6] 23.3 µM | [8] 17.6 µM | [9] 18.7 µM | [15] 10.3 µM | [10] 33.9 µM | [12] 29.6 µM | [17] 15.9 µM
not listed: [1] | [16] | [18] | [19]
inactive: all other assays above

CCCCCCCC[Si](OCC)(OCC)OCC
active: [3] 32.8 µM | [6] 33.2 µM | [9] 21.6 µM
not listed: [1] | [5] | [15] | [16] | [17] | [19]
inactive: all other assays above

Cc1cn([C@H]2C[C@H](N=[N+]=[N-])[C@@H](CO)O2)c(=O)[nH]c1=O
not listed: [1] | [5] | [16] | [18] | [19]
inactive: all other assays above

CN(C)C(=O)C1(N2CCCCC2)CCN(CC[C@@]2(c3ccc(Cl)c(Cl)c3)CN(C(=O)c3ccccc3)CCO2)CC1
inactive: [5] | [7]
active: [2] 15.6 µM | [3] 18.9 µM | [4] 26.6 µM | [6] 12.3 µM | [8] 14.4 µM | [9] 30.8 µM | [15] 16.4 µM | [10] 31.2 µM | [11] 32.3 µM | [18] 24.4 µM | [12] 31.2 µM | [17] 17.3 µM | [13] 32.4 µM | [14] 18.1 µM

O=C1CCC(C2CCCCC2)CC1
active: [8] 25.9 µM | [15] 29.6 µM
not listed: [1] | [5] | [19]
inactive: all other assays above

CC(C)(C)c1csc(-c2cc3cc(OCc4ccccc4CC(=O)O)ccc3o2)n1
active: [2] 18.7 µM | [3] 20 µM | [4] 12.2 µM | [6] 21 µM | [7] 9.41 µM | [8] 6.97 µM | [9] 31.1 µM | [15] 6.96 µM | [10] 11.4 µM | [18] 5.03 µM | [17] 6.81 µM | [14] 29 µM
inactive: [11] | [12] | [13]

O=C1O[C@H]([C@@H](O)CO)C(O)=C1O
not listed: [1] | [5] | [15] | [18]
inactive: all other assays above

CC[C@@H]1C[C@H](N(Cc2cc(C(F)(F)F)cc(C(F)(F)F)c2)C(C)=O)c2cc(C(F)(F)F)ccc2N1C(=O)OC(C)C
not listed: [1] | [16] | [17] | [19]
inactive: all other assays above
